AMA1-RON2 inh – AMA1-RON2 (P. falciparum) interaction inhibition. AlphaScreen AMA1-biotinylated RON2 peptide binding. Potency, µM (doses to about 58.2 µM), for inactives: top-dose activity change, negative = inhibition, actives largely listed as inhibitors. actives 0.2% (n = 360,000). AID 720542;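 also: potency is read from the fitted curve at half-maximal effect; 0% = vehicle wells and -100% = peptide control; nearly all actives have a fitted effect of over 45% in size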
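AMA1 (3D7) with his tag at 25 nM final met compounds first, then biotinylated RON2 peptide at 25 nM; detection used donor plus acceptor beads, 10 µg/mL apiece, read by AlphaScreen after 30 min at room temperature.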
Pf growth 48h – P. falciparum growth inhibition at 48 hours (one generation); P. falciparum luciferase growth in erythrocytes, 48 h; Potency, µM (doses to about 28.7 µM), without a hit: at the top dose activity change, negative = inhibition, usual class: inhibitors; actives 5.9% (n = 310,000); AID 504832; also: potency is read from the fitted curve at half-maximal effect; % is scaled to controls: 0 for no effect and ±100 for the full control effect
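Here the parasites carry a stable luciferase gene and grow inside erythrocytes in Albumax-based RPMI medium with compound for one erythrocytic cycle. Activity is scored as loss of luminescent signal.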
CHX counter – counter-screen hit for Shiga toxin inhibitors, cycloheximide; max response, %; cell reporter, cycloheximide protein synthesis inhibition counterscreen; AID 2314; actives 12% (n = 300,000); in the data active = max response mostly above about 13%, no sharp cut-off; inactive = mostly below about 14%; also: read at 38.3 µM for the half of the compounds with a filed dose; 0% is about no effect
Pf growth 96h – P. falciparum growth inhibition at 96 hours | actives 6.9% (n = 320,000) | Potency, µM (top dose mostly 28.7 µM), without a hit: at the top dose activity change, negative = inhibition, usual class: inhibitors | P. falciparum luciferase reporter growth, 96 h; also: potency is read from the fitted curve at half-maximal effect; % is scaled to controls: 0 for no effect and ±100 for the full control effect
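Compounds incubated with erythrocytes infected by luciferase-expressing P. falciparum (2% hematocrit, 0.05% parasitemia final) for 96 hours, 37 C in 5% CO2. Growth inhibition scored as decreased luciferase luminescence.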
HCV inh – inhibitors of hepatitis C virus infection; Huh7.5.1 HCVcc-Cre infection, luciferase reporter, 44 h; Potency, µM (doses to about 41.8 µM), for inactives: top-dose activity change, negative = inhibition, actives largely listed as inhibitors; actives 3.4% (n = 340,000); also: potency is read from the fitted curve at half-maximal effect; % is scaled to controls: 0 for no effect and ±100 for the full control effect
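Cells (1,000/well) were plated 4 h before compound, then infected with HCVcc-Cre virus (~0.5 moi). After 44 h further culture, infection was read as luciferase luminescence following a 15 min substrate incubation at room temperature.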
Shiga inhibitor – blocks Shiga toxin action in Vero cells; inhibition, % at 38.7 µM; actives 9.2% (n = 290,000); Vero cells, Shiga toxin protein synthesis inhibition reporter; in the data active = inhibition mostly above about 28%, no sharp cut-off; inactive = mostly below about 43%; also: 0% is about no effect
HCV inh confirm – confirmation of hepatitis C virus inhibitors | Potency, µM (series often up to 41.8 µM), for inactives: at the top dose activity, negative = inhibition, most hits filed as inhibitors | actives 78% (n = 640) | shares compounds with HCV inh | HCVcc-Cre infectious virus cell assay, luciferase, inhibition; also: potency is read from the fitted curve at half-maximal effect; nearly all actives have a fitted effect of over 80% in size
HCV host tox – toxic to HCV host cells, flagging false HCV inhibitors. shares compounds with HCV inh. actives 22% (n = 640). AID 720576. HCV host cell line cytotoxicity counterscreen. Potency, µM (doses to about 41.8 µM), without a hit: at the highest dose activity change, negative = cytotoxicity, most hits filed as inhibitors;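 also: potency is read from the fitted curve at half-maximal effect; 44 h compound exposure; % is scaled to controls: 0 for no effect and ±100 for the full control effect; nearly all actives have a fitted effect of over 55% in size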
The depositor's hits bear a star; ? = inconclusive; . = no result shown; [ ] = remark or other dose. A selection: hits, their analogues and other compounds. The true share with any hit is near 21%. Unless noted, calls follow the shape of the dose curve; as a rule, active = well fitted curve in the direction sought with a large enough effect; inconclusive = small, poorly fitted or top-dose-only effect, or another doubt; inactive = no such curve, though single readings can be large; an effect the other way counts as inactive or inconclusive.

SMILES	AMA1-RON2 inh	Pf growth 48h	CHX counter	Pf growth 96h	HCV inh	Shiga inhibitor	HCV inh confirm	HCV host tox
Cc1cccc2cc(C#N)c(NCCCNS(=O)(=O)c3ccc(Cl)cc3)nc12	78.8%	0.0%	-1.5	-23.8%	8.91µM*	-2.9	14.1µM*	?
CNCCCNC(=O)c1ccc(/C=N/O)nc1	74.7%	-8.9%	1.5	166.6%	23.0%	-7.4	.	.
O=C(NCCN1CCC(Cc2ccccc2)CC1)C1CCN(S(=O)(=O)N2CCC3(CC2)OCCO3)CC1	8.6%	?	-2.5	-125.1%	6.31µM*	-5.6	?	-18.2%
Cc1ccc(NC(=O)NCc2nc3ccccc3n2C)cc1	31.1%	-24.1%	5.8	11.1%	-2.4%	2.0	.	.
COc1ccc(CCNC(=O)c2cc3c(=O)n4ccccc4nc3n(CCCN3CCOCC3)c2=N)cc1	-13.1%	?	-4.8	?	8.91µM*	-4.2	15.8µM*	14.0%
O=S(=O)(/C(=C\c1ccc(C(F)(F)F)cc1)c1nc2ccccc2[nH]1)c1ccccc1	-8.6%	.	.	.	1.41µM*	.	7.91µM*	-97.1%
CCn1nc(C)c(CNC(=O)c2ccc(OC3CCN(Cc4ccccn4)CC3)cc2)c1C	26.3%	-7.4%	-1.2	48.5%	1µM*	-4.5	0.56µM*	1.12µM*
COc1ccc([C@H]2CC(=O)C=C(/C=C/c3ccccc3)C2)cc1OC	-28.1%	?	.	?	-4.1%	.	.	.
Cc1[nH]nc(-c2ccc(O)cc2O)c1-c1ccc(Cl)cc1	62.7%	39.0%	-6.2	4.3%	?	-22.6	.	.
COc1ccc(CCNC(=O)c2cc3c(=O)n4ccccc4nc3n(C3CCCCC3)c2=N)cc1	4.0%	?	-16.4	4.15µM*	7.94µM*	-6.9	14.1µM*	-10.5%
CCOC(=O)C1(c2ccccc2)CCN(CCC(=O)Nc2ccc(OC)cc2)CC1	5.3%	.	.	.	.	.	.	.
O=C(/C=C/c1ccco1)Nc1ccc(-c2nc3ccccc3[nH]2)cc1	-2.4%	4.15µM*	-2.6	11.7µM*	2.82µM*	35.7	6.28µM*	?
Cc1cc(NC(=O)c2ccc(Cl)c(S(=O)(=O)N3CCCCC3)c2)no1	3.6%	?	-3.4	-28.6%	?	-4.9	.	.
COc1ccc(Cl)cc1N(CC(=O)N1CCCC1)S(=O)(=O)c1ccc(C)cc1	1.1%	-27.5%	-1.5	?	5.9%	-2.0	.	.
COc1cc2ccccc2cc1C(=O)Nc1ccccc1N1CCCC1	?	?	.	?	?	.	14.1µM*	-84.5%
COc1ccc(C2CC(c3cccs3)=Nc3ccccc3S2)cc1 (stereo not drawn)	-27.1%	10.6%	61.4*	?	?	82.8*	?	16.3%
COCCCNC(=O)C[C@H]1C[C@H](C(=O)N(C(C)C)C(C)C)[C@@]2(C)c3[nH]c4cc(-c5ccco5)ccc4c3CCN2C1=O	0.0%	.	.	.	-7.0%[8.37 µM]	.	.	.
CCc1nnc(NC(=O)c2ccc(OC)cc2OC)s1	-3.0%	144.1%	37.8*	2.1%	8.91µM*	65.7*	-19.3%	-31.8%
C/C(=N\NC(=O)C1COc2ccccc2O1)c1ccccn1 (stereo not drawn)	-18.6%	2.62µM*	15.6*	2.62µM*	4.47µM*	23.9	11.2µM*	?
CC1(C)[C@@H]2CC[C@@]1(C)C(=O)C2	.	-5.4%	0.7	11.3%	.	19.0	.	.
C=CCn1cc(C=C2C(=O)NC(=O)NC2=O)c2ccccc21	-1.4%	.	-4.6	-2.1%	-4.4%	-3.5	.	.
CC(C)CN(C(=O)CCCOc1ccc(Cl)cc1Cl)c1c(N)n(Cc2ccccc2)c(=O)[nH]c1=O	5.6%	11.7µM*	.	?	?	.	11.2µM*	81.5%
CCn1c(=O)n(CC)c2cc(N3CCCC3)c(NC(=O)c3cc(Cl)ccc3OC)cc21	-6.1%	?	-2.2	8.28µM*	3.98µM*	-3.8	15.8µM*	?
CCOC(=O)C1(C)CCCCCN1C(=O)c1ccc(SC(F)(F)F)cc1 (stereo not drawn)	-5.6%	.	.	.	.	.	.	.
CC1Cc2cc(S(=O)(=O)N3CCN(c4ccccc4)CC3)ccc2N1C(=O)C1CC1 (stereo not drawn)	-3.9%	6.6%	-2.9	?	7.3%	22.0	.	.
SMILES	AMA1-RON2 inh	Pf growth 48h	CHX counter	Pf growth 96h	HCV inh	Shiga inhibitor	HCV inh confirm	HCV host tox
CC1CC(C)C(=O)C(C(CC2CC(=O)NC(=O)C2)OC(=O)CC(=O)c2ccccc2)C1 (stereo not drawn)	-14.2%	.	.	.	5.01µM*	.	12.5µM*	25.7%
c1cc2c(cc1C1CCCCC1)c1c3n2CCCNC3CCC1 (stereo not drawn)	-20.3%	?	-8.5	-24.3%	3.55µM*	-18.9	28µM*	31.5µM*
Cc1cc2[nH]c3c(c[n+](C)c4ccccc34)c2cc1C	-8.1%	0.465µM*	5.9	?	5.01µM*	-10.4	15.8µM*	?
N=c1c(S(=O)(=O)c2ccc(Br)cc2)cc2c(=O)n3ccccc3nc2n1C1CCCCC1	-0.4%	8.28µM*	6.9	3.7µM*	?	7.4	14.1µM*	15.9%
CCOC(=O)C1CN(S(=O)(=O)c2ccccc2)CCN1S(=O)(=O)c1ccccc1 (stereo not drawn)	-4.4%	.	4.4	?	-11.7%	25.1	.	.
Cc1ccc(Sc2ccc(S(=O)(=O)Nc3ccc(CC(=O)O)cc3)cc2)cc1C	0.4%	?	.	-26.5%	-1.7%	.	.	.
CCOC(=O)c1ccccc1NC(=O)COC(=O)C1CC(=O)N(c2ccc3c(c2)OCCO3)C1 (stereo not drawn)	15.2%	10.7%	.	0.0%	11.1%[8.37 µM]	.	.	.
COc1ccc(C2CC(=O)C3=C(C2)Nc2ncnn2C3c2ccccc2C)c(OC)c1 (stereo not drawn)	-4.1%	7.38µM*	-0.3	8.28µM*	3.55µM*	-20.5	7.05µM*	21.5%
O=C1CC(c2ccccc2)=Nc2ccccc2N1	10.2%	.	9.5	41.8%	3.1%	12.8	.	.
Cc1ccc(C(=O)c2cc([N+](=O)[O-])ccc2N2CCCCC2)c(C)c1	-24.4%	11.7µM*	-2.5	13.1µM*	?	-17.5	?	-39.3%
Cc1cc(C)nc(NC(N)=NC2CCCCC2)n1	2.3%	?	-1.5	-6.7%	?	-8.7	.	.

From PubChem BioAssay
